Assay results from article PMC9911399, “Two distinct binding modes provide the RNA-binding protein RbFox with extraordinary sequence specificity”.
Substitutions are numbered along the chain they refer to; changes in the protein carry UniProt numbers. In all, about 16,000 sequences were measured (“ka relative to ugcaugu”: median about 0.0091, highest 2% from about 0.032 on). This is one part of a sample in which the highest values are shown more often than they occur.

T1: RBFOX1 RRM (Homo sapiens, UniProt Q9NWB1 109-208)
T1 sequence: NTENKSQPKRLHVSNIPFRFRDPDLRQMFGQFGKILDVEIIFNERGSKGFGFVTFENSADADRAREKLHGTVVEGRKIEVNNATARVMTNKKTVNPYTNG

B1: AGAAAUU (DNA:RNA)
RNA: GGGAGACCGGAAUUCAGAUUGUCCAGAAAUUUUAAAUCCCGUCGUAGCCACCA
DNA 1: CAATCTGAATTCCGGTCTCCC
DNA 2: TGGTGGCTACGACGGGATT
B2: UCAAUAA (DNA:RNA)
RNA: B1 RNA with A25U, G26C, A29U, U30A, U31A
DNA 1: CAATCTGAATTCCGGTCTCCC
DNA 2: TGGTGGCTACGACGGGATT
B3: ACAGCAG (DNA:RNA)
RNA: B1 RNA with G26C, A28G, A29C, U30A, U31G
DNA 1: CAATCTGAATTCCGGTCTCCC
DNA 2: TGGTGGCTACGACGGGATT
B4: CUCGUGG (DNA:RNA)
RNA: GGGAGACCGGAAUUCAGAUUGUCCCUCGUGGUUAAAUCCCGUCGUAGCCACCA
DNA 1: CAATCTGAATTCCGGTCTCCC
DNA 2: TGGTGGCTACGACGGGATT
B5: CGGCUAG (DNA:RNA)
RNA: B4 RNA with U26G, C27G, G28C, G30A
DNA 1: CAATCTGAATTCCGGTCTCCC
DNA 2: TGGTGGCTACGACGGGATT
B6: GGGCUUG (DNA:RNA)
RNA: B1 RNA with A25G, A27G, A28C, A29U, U31G
DNA 1: CAATCTGAATTCCGGTCTCCC
DNA 2: TGGTGGCTACGACGGGATT
B7: UGGGCUU (DNA:RNA)
RNA: B1 RNA with A25U, A27G, A28G, A29C
DNA 1: CAATCTGAATTCCGGTCTCCC
DNA 2: TGGTGGCTACGACGGGATT
B8: GGGCUAG (DNA:RNA)
RNA: B4 RNA with C25G, U26G, C27G, G28C, G30A
DNA 1: CAATCTGAATTCCGGTCTCCC
DNA 2: TGGTGGCTACGACGGGATT
B9: CGGGCGC (DNA:RNA)
RNA: B4 RNA with U26G, C27G, U29C, G31C
DNA 1: CAATCTGAATTCCGGTCTCCC
DNA 2: TGGTGGCTACGACGGGATT
B10: UGGGGCU (DNA:RNA)
RNA: B1 RNA with A25U, A27G, A28G, A29G, U30C
DNA 1: CAATCTGAATTCCGGTCTCCC
DNA 2: TGGTGGCTACGACGGGATT
B11: GGGCGCU (DNA:RNA)
RNA: B1 RNA with A25G, A27G, A28C, A29G, U30C
DNA 1: CAATCTGAATTCCGGTCTCCC
DNA 2: TGGTGGCTACGACGGGATT
B12: GGGGGGC (DNA:RNA)
RNA: B4 RNA with C25G, U26G, C27G, U29G, G31C
DNA 1: CAATCTGAATTCCGGTCTCCC
DNA 2: TGGTGGCTACGACGGGATT
B13: CUGGGCU (DNA:RNA)
RNA: B4 RNA with C27G, U29G, G30C, G31U
DNA 1: CAATCTGAATTCCGGTCTCCC
DNA 2: TGGTGGCTACGACGGGATT
B14: GGGGCGC (DNA:RNA)
RNA: B4 RNA with C25G, U26G, C27G, U29C, G31C
DNA 1: CAATCTGAATTCCGGTCTCCC
DNA 2: TGGTGGCTACGACGGGATT
B15: GUCGGGC (DNA:RNA)
RNA: B4 RNA with C25G, U29G, G31C
DNA 1: CAATCTGAATTCCGGTCTCCC
DNA 2: TGGTGGCTACGACGGGATT
B16: GGCUAGU (DNA:RNA)
RNA: B1 RNA with A25G, A27C, A28U, U30G
DNA 1: CAATCTGAATTCCGGTCTCCC
DNA 2: TGGTGGCTACGACGGGATT
B17: UAGUGAU (DNA:RNA)
RNA: B1 RNA with A25U, G26A, A27G, A28U, A29G, U30A
DNA 1: CAATCTGAATTCCGGTCTCCC
DNA 2: TGGTGGCTACGACGGGATT
B18: CACUUCG (DNA:RNA)
RNA: B4 RNA with U26A, G28U, G30C
DNA 1: CAATCTGAATTCCGGTCTCCC
DNA 2: TGGTGGCTACGACGGGATT
B19: GUCUGUU (DNA:RNA)
RNA: B1 RNA with A25G, G26U, A27C, A28U, A29G
DNA 1: CAATCTGAATTCCGGTCTCCC
DNA 2: TGGTGGCTACGACGGGATT
B20: GGGUUAG (DNA:RNA)
RNA: B4 RNA with C25G, U26G, C27G, G28U, G30A
DNA 1: CAATCTGAATTCCGGTCTCCC
DNA 2: TGGTGGCTACGACGGGATT

target: T1, RBFOX1 RRM; experiment: EMSA; HiTS-Eq, 1 nM pool, 10 min; buffer printed only for the single-RNA assays: 10 mM Tris pH 7.5, 150 mM NaCl, 3.4 mM EDTA, 0.001% NP-40, 30 C; settings: tags: His6 N-terminal (pET28a); label: 5' 32P
Method in brief: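 These values rest on relative association constants, computed from read-count changes of each RNA species versus the control reaction and normalised to the cognate motif. Reads came from free RNA recovered by 8% native PAGE after purified RbFox RRM (wild type or mutant) at increasing concentrations was equilibrated for 10 min in 50 µL with 1 nM of a 5′-radiolabelled pool with 7 randomized nucleotides and DNA-annealed flanks.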

Binder | binding signal
B1 | 0.00368 KA relative to UGCAUGU
B2 | 0.00079 KA relative to UGCAUGU
B3 | 0.00511 KA relative to UGCAUGU
B4 | 0.00654 KA relative to UGCAUGU
B5 | 0.02 KA relative to UGCAUGU
B6 | 0.0531 KA relative to UGCAUGU
B7 | 0.0356 KA relative to UGCAUGU
B8 | 0.0339 KA relative to UGCAUGU
B9 | 0.0268 KA relative to UGCAUGU
B10 | 0.0267 KA relative to UGCAUGU
B11 | 0.0216 KA relative to UGCAUGU
B12 | 0.0272 KA relative to UGCAUGU
B13 | 0.0227 KA relative to UGCAUGU
B14 | 0.0421 KA relative to UGCAUGU
B15 | 0.0126 KA relative to UGCAUGU
B16 | 0.0239 KA relative to UGCAUGU
B17 | 0.00564 KA relative to UGCAUGU
B18 | 0.0103 KA relative to UGCAUGU
B19 | 0.0246 KA relative to UGCAUGU
B20 | 0.0153 KA relative to UGCAUGU
